Measured values published in PubChem BioAssay (EPA / NIEHS).
Active and inactive are the calls of the source. How the source made its calls: active means hit-call score of the fitted dose curve at least 0.9, where 1 is the maximum; inactive means score below 0.9.

Assays:
Conditions in all cases: mRNA level, 48 h; actives raise or lower the signal
[1] = read-out: Cyclin D1 (CCND1), CCND1 (gene 595); assay: LTEA_HepaRG_CCND1: Life Technologies and Expression Analysis (LTEA) Assay for Cyclin D1 (CCND1) using HepaRG (AID 2283451);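 on AC50: TaqMan qRT-PCR transcript level normalised to ACTB GAPDH and POLR2A housekeeping genes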
Outline: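 Expression change is measured by qRT-PCR in HepaRG cells after 48 h treatment across eight concentrations topping at 100 uM, with duplicate wells and DMSO (0.5%) serving as baseline for bidirectional fitting.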

[2] = read-out: catalase (CAT), CAT (gene 847); assay: LTEA_HepaRG_CAT: Life Technologies and Expression Analysis (LTEA) Assay for catalase (CAT) using HepaRG (AID 2283452);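 on AC50: TaqMan qRT-PCR signal normalized to ACTB GAPDH and POLR2A housekeeping genes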
Outline: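 Differentiated HepaRG cells in serum-free induction medium were dosed 48 h in duplicate, eight half-log concentrations from 100 uM in 0.5% DMSO. Transcript measured by TaqMan qRT-PCR, normalised to ACTB/GAPDH/POLR2A, fitted bidirectionally against DMSO.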

[3] = read-out: flavin-containing dimethylaniline monooxygenases 3 (FMO3), FMO3 (gene 2328); assay: LTEA_HepaRG_FMO3: Life Technologies and Expression Analysis (LTEA) Assay for flavin-containing dimethylaniline monooxygenases 3 (FMO3) using HepaRG (AID 2283453)
Outline: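 Differentiated HepaRG cells in serum-free induction medium, exposed 48 h in duplicate to 8 half-log concentrations up to 100 uM in 0.5% DMSO. FMO3 mRNA by qRT-PCR, normalized to ACTB, GAPDH, POLR2A; bidirectional fit vs DMSO.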

[4] = read-out: Cytochrome P450 (CYP1A1), CYP1A1 (gene 1543); assay: LTEA_HepaRG_CYP1A1: Life Technologies and Expression Analysis (LTEA) Assay for Cytochrome P450 (CYP1A1) using HepaRG (AID 2283454)
Outline: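 Using HepaRG cultures with 0.5% DMSO as vehicle, eight-concentration exposures (max 100 uM) lasted 48 h. Transcript levels were measured by TaqMan qRT-PCR and normalized to ACTB, GAPDH and POLR2A.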

[5] = read-out: CFLAR gene, CFLAR (gene 8837); assay: LTEA_HepaRG_CFLAR: Life Technologies and Expression Analysis (LTEA) Assay for CFLAR gene using HepaRG (AID 2283455)
Outline: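 HepaRG cells were plated for 48 h, switched to serum-free induction medium, then exposed in duplicate for 48 h to 8 concentrations (top 100 uM, half-log steps, 0.5% DMSO). CFLAR mRNA was measured by qRT-PCR, normalized to ACTB, GAPDH and POLR2A.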

[6] = read-out: Forkhead box O1 (FOXO1), FOXO1 (gene 2308); assay: LTEA_HepaRG_FOXO1: Life Technologies and Expression Analysis (LTEA) Assay for Forkhead box O1 (FOXO1) using HepaRG (AID 2283456)
Outline: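 Differentiated human HepaRG cells in serum-free induction medium were exposed in duplicate for 48 h to eight half-log concentrations (top 100 uM, 0.5% DMSO). FOXO1 mRNA was measured by TaqMan qRT-PCR, normalised to ACTB, GAPDH and POLR2A, and fitted bidirectionally against DMSO.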

[7] = read-out: growth arrest and DNA damage 45 (GADD45A), GADD45A (gene 1647); assay: LTEA_HepaRG_GADD45A: Life Technologies and Expression Analysis (LTEA) Assay for growth arrest and DNA damage 45 (GADD45A) using HepaRG (AID 2283458)
Outline: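 Cells plated and cultured 48 h, switched to serum-free induction medium, then dosed for 48 h (100 uM top, half-log dilutions, 0.5% DMSO). RNA was isolated and transcript measured by Fluidigm qRT-PCR.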

[8] = read-out: Forkhead box O3 (FOXO3), FOXO3 (gene 2309); assay: LTEA_HepaRG_FOXO3: Life Technologies and Expression Analysis (LTEA) Assay for Forkhead box O3 (FOXO3) using HepaRG (AID 2283459)
Outline: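 Differentiated human HepaRG cells in serum-free induction medium were exposed in duplicate for 48 h to eight half-log concentrations up to 100 uM in 0.5% DMSO. FOXO3 mRNA was quantified by qRT-PCR, normalized to ACTB, GAPDH and POLR2A, with bidirectional fitting versus DMSO.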

[9] = read-out: ABC Transporter (ABCB1), ABCB1 (gene 5243); assay: LTEA_HepaRG_ABCB1: Life Technologies and Expression Analysis (LTEA) Assay for ABC Transporter (ABCB1) using HepaRG (AID 2283460)
Outline: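 Differentiated human HepaRG cells, plated 48 h then switched to serum-free induction medium, were exposed in duplicate to eight half-log concentrations up to 100 uM in 0.5% DMSO for 48 h. ABCB1 mRNA was measured by TaqMan qRT-PCR, normalized to ACTB/GAPDH/POLR2A.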

[10] = read-out: growth arrest and DNA damage 45 (GADD45B), GADD45B (gene 4616); assay: LTEA_HepaRG_GADD45B: Life Technologies and Expression Analysis (LTEA) Assay for growth arrest and DNA damage 45 (GADD45B) using HepaRG (AID 2283461)
Outline: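 Human HepaRG monolayers receive chemicals for 48 h at eight half-log concentrations, highest 100 uM, in 0.5% DMSO. Expression is measured by TaqMan qRT-PCR and normalized to ACTB, GAPDH and POLR2A.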

[11] = read-out: ABC Transporter (ABCC3), ABCC3 (gene 8714); assay: LTEA_HepaRG_ABCC3: Life Technologies and Expression Analysis (LTEA) Assay for ABC Transporter (ABCC3) using HepaRG (AID 2283462)
Outline: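 Transcriptional change of ABCC3 in HepaRG after 48 h treatment, determined by qRT-PCR normalized to endogenous controls. Concentrations spanned eight half-log steps to 100 uM in 0.5% DMSO.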

[12] = read-out: ABC Transporter (ABCB11), ABCB11 (gene 8647); assay: LTEA_HepaRG_ABCB11: Life Technologies and Expression Analysis (LTEA) Assay for ABC Transporter (ABCB11) using HepaRG (AID 2283463)
Outline: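 Differentiated human HepaRG cells were exposed for 48 h in serum-free induction medium to eight half-log concentrations up to 100 uM in 0.5% DMSO. ABCB11 mRNA was quantified by qRT-PCR, normalized to ACTB, GAPDH and POLR2A, and fitted bidirectionally versus DMSO.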

[13] = read-out: ABC Transporter (ABCC2), ABCC2 (gene 1244); assay: LTEA_HepaRG_ABCC2: Life Technologies and Expression Analysis (LTEA) Assay for ABC Transporter (ABCC2) using HepaRG (AID 2283464)
Outline: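 After plating and 48 h culture, HepaRG medium is replaced with serum-free induction medium and chemicals are added (8 concentrations, max 100 uM, 0.5% DMSO) for 48 h. Total RNA then undergoes qRT-PCR for ABCC2 with housekeeping normalization.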

[14] = read-out: Broad substrate specificity ATP-binding cassette transporter ABCG2 (Homo sapiens) (UniProt Q9UNQ0); assay: LTEA_HepaRG_ABCG2: Life Technologies and Expression Analysis (LTEA) Assay for ABC Transporter (ABCG2) using HepaRG (AID 2283465)
Outline: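 Differentiated HepaRG cells in serum-free induction medium were exposed for 48 h, in duplicate, to eight half-log concentrations up to 100 uM in 0.5% DMSO. ABCG2 mRNA was measured by TaqMan qRT-PCR, normalized to ACTB, GAPDH and POLR2A, and fitted bidirectionally versus DMSO.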

[15] = read-out: ATP-citrate lyase (ACLY), ACLY (gene 47); assay: LTEA_HepaRG_ACLY: Life Technologies and Expression Analysis (LTEA) Assay for ATP-citrate lyase (ACLY) using HepaRG (AID 2283466)
Outline: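 Differentiated human HepaRG cells in serum-free induction medium exposed 48 h, in duplicate, to eight half-log concentrations from 100 uM top in 0.5% DMSO; ACLY mRNA measured by qRT-PCR, normalized to ACTB, GAPDH, POLR2A, fitted bidirectionally versus DMSO.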

[16] = read-out: Peroxisomal acyl-coenzyme A oxidase 1 (ACOX1) gene, ACOX1 (gene 51); assay: LTEA_HepaRG_ACOX1: Life Technologies and Expression Analysis (LTEA) Assay for Peroxisomal acyl-coenzyme A oxidase 1 (ACOX1) gene using HepaRG (AID 2283467)
Outline: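 Differentiated human HepaRG cells were exposed in duplicate for 48 h in serum-free induction medium to eight half-log concentrations up to 100 uM in 0.5% DMSO. ACOX1 mRNA was then quantified by TaqMan qRT-PCR, normalized to ACTB, GAPDH and POLR2A.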

[17] = read-out: Alkaline Phosphatase, Placental (ALPP) gene, ALPP (gene 250); assay: LTEA_HepaRG_ALPP: Life Technologies and Expression Analysis (LTEA) Assay for Alkaline Phosphatase, Placental (ALPP) gene using HepaRG (AID 2283468)
Outline: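 Using human liver HepaRG cells, chemicals are tested in duplicate over 48 h at half-log concentrations topping at 100 uM; phenobarbital 1 mM serves as induction control. ALPP mRNA change by qRT-PCR, bidirectional fit against vehicle.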

[18] = read-out: Bcl-2 (BAD) gene, BAD (gene 572); assay: LTEA_HepaRG_BAD: Life Technologies and Expression Analysis (LTEA) Assay for Bcl-2 (BAD) gene using HepaRG (AID 2283469)
Outline: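 Differentiated human HepaRG cells in serum-free induction medium were exposed in duplicate for 48 h to eight concentrations (top 100 uM, half-log steps, 0.5% DMSO). BAD mRNA was quantified by qRT-PCR normalised to ACTB, GAPDH and POLR2A, with bidirectional fitting versus DMSO.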

[19] = read-out: Bcl-2 (BAX) gene, BAX (gene 581); assay: LTEA_HepaRG_BAX: Life Technologies and Expression Analysis (LTEA) Assay for Bcl-2 (BAX) gene using HepaRG (AID 2283470)
Outline: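 HepaRG (human liver), 48 h exposure, duplicate wells. 8-pt curve, half-log from 100 uM, 0.5% DMSO. BAX transcript by TaqMan qRT-PCR; ACTB/GAPDH/POLR2A normalization; gain or loss vs DMSO baseline.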

Measured: AC50

Chain of Broad substrate specificity ATP-binding cassette transporter ABCG2 (Homo sapiens) (Q9UNQ0 whole entry, looked up): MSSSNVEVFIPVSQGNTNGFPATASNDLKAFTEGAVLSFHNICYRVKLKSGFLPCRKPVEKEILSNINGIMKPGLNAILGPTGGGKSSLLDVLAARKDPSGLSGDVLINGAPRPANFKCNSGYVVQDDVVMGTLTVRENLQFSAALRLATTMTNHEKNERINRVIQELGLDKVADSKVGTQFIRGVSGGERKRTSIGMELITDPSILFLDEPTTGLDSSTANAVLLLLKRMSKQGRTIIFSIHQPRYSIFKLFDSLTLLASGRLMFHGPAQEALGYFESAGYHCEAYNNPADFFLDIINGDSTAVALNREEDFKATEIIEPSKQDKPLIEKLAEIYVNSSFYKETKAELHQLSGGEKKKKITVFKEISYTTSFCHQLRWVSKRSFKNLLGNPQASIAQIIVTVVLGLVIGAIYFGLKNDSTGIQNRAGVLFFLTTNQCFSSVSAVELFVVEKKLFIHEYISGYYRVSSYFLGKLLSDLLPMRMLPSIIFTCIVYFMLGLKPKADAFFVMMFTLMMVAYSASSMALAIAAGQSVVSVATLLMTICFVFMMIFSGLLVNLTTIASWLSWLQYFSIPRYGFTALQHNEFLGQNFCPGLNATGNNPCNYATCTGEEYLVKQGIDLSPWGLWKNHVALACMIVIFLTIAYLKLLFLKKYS

COC(=O)CCC(=O)OC
inactive: [1] | [2] | [3] | [5] | [6] | [7] | [8] | [9] | [10] | [11] | [12] | [13] | [14] | [15] | [16] | [17] | [18] | [19]
active: [4] 50000 nM

Nc1nc(Cl)nc2c1ncn2[C@H]1C[C@H](O)[C@@H](CO)O1
inactive: [5] | [14] | [15] | [17] | [18]
active: [1] 3490 nM | [2] 887 nM | [3] 2050 nM | [4] 749 nM | [6] 1650 nM | [7] 263 nM | [8] 2180 nM | [9] 1390 nM | [10] 447 nM | [11] 987 nM | [12] 593 nM | [13] 1120 nM | [16] 4130 nM | [19] 415 nM

CCCCCCCCCCCCCCCCO
active: [2] 9920 nM | [4] 8360 nM
inactive: [1] | [3] | [5] | [6] | [7] | [8] | [9] | [10] | [11] | [12] | [13] | [14] | [15] | [16] | [17] | [18] | [19]
